Data from PubChem BioAssay (Tox21).
Records with an inconclusive call do not appear. A call without a number means that no potency is given here. Calls of active or inactive are those of the source. The call rests on the fitted dose curve; in most records, active means well fitted cell-killing curve with a large enough effect in the repeat runs; inconclusive means weak or mixed curves, or effect the other way; inactive means no such curve, though single readings can be large or run the other way.

experiment: qHTS assay to identify small molecule agonists of the farnesoid-X-receptor (FXR) signaling pathway - cell viability counter screen (AID 743218); details: FXR-bla HEK293T viability, CellTiter-Glo luminescence, 16 h; series mostly up to 62.6 µM; further: nearly all actives have a fitted effect of over 45% in size
Text: U.S. Tox21 Program National Center for Advancing Translational Sciences [NCATS] NIH Chemical Genomics Center [NCGC] U.S. Environmental Protection Agency [EPA] National Institutes of Environmental Health Sciences [NIEHS] National Toxicology Program [NTP] U.S. Food and Drug Administration [FDA] Tox21 Assay Overview: The farnesoid-X-receptor (FXR), a nuclear hormone receptor, is highly expressed in liver, intestine, kidney and adrenal cortex. Natural ligands of FXR are the bile acids (Cholic acid, Chenodeoxy cholic acid etc). FXR is an important regulator of diverse metabolic pathways, including the bile acid homeostasis, lipid and glucose metabolisms. FXR regulates the expression of target genes by binding either as a monomer or as a heterodimer with the retinoid X receptor (RXR). Numerous studies have reported that FXR exerts protective function during cholestasis, diabetes, liver regeneration, and cancer. To identify compounds that activate FXR signaling, GeneBLAzer FXR-UAS-bla HEK 293T cell line (Invitrogen, Carlsbad, CA) containing a beta-lactamase reporter gene under the control of a UAS response element was used to screen the Tox21 10K compound library. The cytotoxicity of the Tox21 compound library against the FXR-bla cell line was tested in parallel by measuring the cell viability using CellTiter-Glo assay in the same wells.
Tox21 Assay Protocol Summary: FXR-bla cells were dispensed at 5000 cells/5uL/well in 1536-well black wall/clear bottom plates using a Multidrop Combi (Thermo Fisher Scientific, Waltham, MA) dispenser. After the assay plates were incubated at 37 C and 5% CO2 for 5 h, 23 nL of compounds dissolved in DMSO, positive controls or DMSO only was transferred to the assay plate by a Pintool station (Kalypsys, San Diego, CA). The assay plates were incubated at 37C for 16 h. After 1 uL of LiveBLAzerTM B/G FRET substrate was added using a Bioraptr Flying Reagent Dispenser (FRD) workstation (Beckman Coulter, Indianapolis, IN), the plates were incubated at room temperature for 2 h, and fluorescence intensity was measured by an Envision plate reader (PerkinElmer, Shelton, CT). For cell viability readout that measures cytotoxicity, 4uL/well of CellTiter-Glo reagent was added into the assay plates using a Bioraptr FRD. After 30 min incubation at room temperature, the luminescence intensity in the plates was measured using a ViewLux plate reader (PerkinElmer).

Row | Compound | Potency
1 | COC1=CC(=O)C[C@@H](C)[C@]12Oc1c(Cl)c(OC)cc(OC)c1C2=O | inactive
2 | CC(O)COc1ccccc1 (stereo not given) | inactive
3 | COc1cc(C=O)ccc1O | inactive
4 | C#C[C@]1(O)CC[C@H]2[C@@H]3CCC4=CC(=O)CC[C@@H]4[C@H]3CC[C@@]21CC | inactive
5 | Cc1cnc(NC(=O)C2=C(O)c3ccccc3S(=O)(=O)N2C)s1 | inactive
6 | NC(=O)N1c2ccccc2C=Cc2ccccc21 | inactive
7 | Cc1ccc(O)c(-n2nc3ccccc3n2)c1 | inactive
8 | CO[C@H]1C=CO[C@@]2(C)Oc3c(C)c(O)c4c(O)c(c(/C=N/N5CCN(C)CC5)c(O)c4c3C2=O)NC(=O)/C(C)=C\C=C[C@H](C)[C@H](O)[C@@H](C)[C@@H](O)[C@@H](C)[C@H](OC(C)=O)[C@@H]1C | inactive
9 | Nc1ccc(N=Nc2ccccc2)c(N)n1 | inactive
10 | COc1ccccc1NC(=O)CC(C)=O | inactive
11 | CC1(C)O[C@@H]2[C@@H](CO[C@@]3(COS(N)(=O)=O)OC(C)(C)O[C@@H]23)O1 | inactive
12 | CCCCOCCOCCOC(C)=O | inactive
13 | CCOC(=O)C(C)(C)Oc1ccc(Cl)cc1 | inactive
14 | CC(=O)/C=C/C1=C(C)CCCC1(C)C | inactive
15 | COc1ccccc1O | inactive
16 | CCCCNC(=O)NS(=O)(=O)c1ccc(N)cc1 | inactive
17 | COc1ccc(O)cc1 | inactive
18 | CCN1CCCC1=O | inactive
19 | Cc1c(N(C)C)c(=O)n(-c2ccccc2)n1C | inactive
20 | COc1cc2c(c(OC)c1OC)-c1ccc(OC)c(=O)cc1[C@@H](NC(C)=O)CC2 | inactive

Row | Compound | Potency
21 | CCCCOC(=O)CCCCCCCCC(=O)OCCCC | inactive
22 | COC(=O)c1ccc(C=O)cc1 | inactive
23 | CC1=C(/C=C/C(C)=C/C=C/C(C)=C/C(=O)O)C(C)(C)CCC1 | inactive
24 | CC(C)=CCC/C(C)=C/CO | inactive
25 | CCOCCO | inactive
26 | CN(C)C=O | inactive
27 | C#C[C@]1(O)CC[C@H]2[C@@H]3CCc4cc(O)ccc4[C@H]3CC[C@@]21C | inactive
28 | O=C1OC(c2ccc(O)cc2)(c2ccc(O)cc2)c2ccccc21 | inactive
29 | CCCCCCCCCCCCCCCCCC(=O)OCC(O)CO (stereo not given) | inactive
30 | CN/C(=C\[N+](=O)[O-])NCCSCc1ccc(CN(C)C)o1 | inactive
31 | C/C=C/c1ccc(O)c(OC)c1 | inactive
32 | COC(=O)C1CCC(C(=O)OC)CC1 (stereo not given) | inactive
33 | Cc1c(N(C)CS(=O)(=O)O)c(=O)n(-c2ccccc2)n1C | inactive
34 | NC(N)=NC(N)=NCCc1ccccc1 | inactive
35 | C=CC(=O)NC(C)(C)CS(=O)(=O)O | inactive
36 | COc1cc(O)c(C(=O)c2ccccc2)cc1S(=O)(=O)O | inactive
37 | CC(C)(C)NCC(O)c1ccc(O)c(CO)c1 (stereo not given) | inactive
38 | CC(C)Cc1ccc(C(C)C(=O)O)cc1 (stereo not given) | inactive
39 | NC(=O)NO | inactive
40 | C[C@]12C[C@H](O)[C@H]3[C@@H](CCC4=CC(=O)CC[C@@]43C)[C@@H]1CC[C@@H]2C(=O)CO | inactive
